Among the test systems are T-47D breast; BT-549 breast; MDA-MB-435 melanoma; SW-620 colon; MCF7 breast; HCC-2998 colon; KM12 colon; HCT-116 colon.
Holding throughout (test): NCI-60 one-dose screen, 48 h (100 = growth as untreated, 0 = no growth, -100 = all killed)
What all share (conditions): 10 µM unless noted

This is part of a sample that, as a whole, favours compounds with a hit. Of some 83,000 tested, about 20% had one in any assay.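 Method: cells in 96-well plates; compound added at one concentration; 48 h incubation; percent growth measured; values under 10 scored active.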 A number with no mark means an inactive call. Active and inactive are the calls of the source.

On to `O=C1C=C(SCCO)C(=O)c2ccccc21`, for which the growth in the assay on T-47D breast was -1.68% (active); in the assay with BT-549 breast it was -26.5% (active); in the assay on MDA-MB-435 melanoma it was -88.3% (active); with SW-620 colon, -52.6% (active); in the assay with MCF7 breast, -55.1% (active); in the assay on HCC-2998 colon, 78.3%. Besides, the growth in the assay on KM12 colon was 83.4%.

As to `CC(C)n1c2ccc(Br)cc2c2c3c(c4c5ccccc5ccc4c21)C(=O)NC3=O`, the growth in the assay with T-47D breast is 63.3%; with BT-549 breast it was 95.9%; in the assay on MDA-MB-435 melanoma, 92.4%; with SW-620 colon, 101%; with MCF7 breast, 86.2%; in the assay on HCT-116 colon it was 85.2%. Moreover, the growth in the assay with HCC-2998 colon was 103%; with KM12 colon, 52.7%.

Turning to `CN1C(=O)/C(=C/c2ccc(C(=O)Nc3ncc(Cc4cccc(C(F)(F)F)c4)s3)cc2)SC1=S`, the growth is 30% with T-47D breast; 47.3% in the assay on BT-549 breast; -27.2% (active) in the assay with MDA-MB-435 melanoma; 38.2% with SW-620 colon; 30.4% in the assay with MCF7 breast; 49.6% in the assay on HCC-2998 colon. Besides, the growth in the assay with KM12 colon was 28%.

Turning to `O=C(/C=C/c1ccccc1)c1cccc2ccccc12`, the growth is 32.9% with T-47D breast; 62.5% in the assay on BT-549 breast; 16.8% in the assay on MDA-MB-435 melanoma; 9.3% (active) in the assay on SW-620 colon; 11.6% in the assay with MCF7 breast; 48.3% with HCC-2998 colon. Also, the growth with KM12 colon is 37.4%.

For the molecule `CCn1cc(C(=O)N/N=C/c2cccc(F)c2)c(=O)c2cc(F)c(N3CCNC(C)C3)c(F)c21` (centres undefined), the growth with T-47D breast was 72.3%; with BT-549 breast it was 82.9%; with MDA-MB-435 melanoma it was -74.7% (active); with SW-620 colon, -84.6% (active); in the assay with MCF7 breast it was -83.5% (active); in the assay with HCC-2998 colon, -80.6% (active). Moreover, the growth in the assay on KM12 colon is -26.8% (active).

Consider `COc1ccc(C=Nc2c(C(=O)Nc3cccc(Cl)c3C)sc3nc(C)c(C(=O)/C=C/c4ccc(OC)cc4)cc23)cc1`, for which the growth with T-47D breast was 24.3%; with BT-549 breast, 40%; with MDA-MB-435 melanoma, -65.8% (active); in the assay with SW-620 colon, 12.4%; with MCF7 breast, 11.8%; with HCC-2998 colon, 57.6%. For the same molecule, the growth in the assay with KM12 colon is 12.4%.

For the molecule `C/C(=N\Nc1ccccc1)c1ccc(NC2=CC(=O)c3ccccc3C2=O)cc1`, the growth was 38.8% with T-47D breast; 76.3% in the assay on BT-549 breast; -80.3% (active) in the assay on MDA-MB-435 melanoma; 48.4% in the assay with SW-620 colon; 30.4% in the assay on MCF7 breast; 77.9% in the assay with HCC-2998 colon. Moreover, in the assay with KM12 colon, the growth is 43.7%.

On to `Nc1ncnc2c1N=C(c1ccc(F)cc1)CC(c1cccc(Nc3ccnc4cc(Cl)ccc34)c1)N2` (centres undefined), for which the growth with T-47D breast was 93.2%; in the assay with BT-549 breast, 99.9%; in the assay on MDA-MB-435 melanoma, 41.8%; in the assay with SW-620 colon it was 82.8%; in the assay with MCF7 breast, 51.2%; in the assay with HCC-2998 colon it was 82.5%. In addition, in the assay with KM12 colon, the growth was 60.9%.

For the molecule `C#Cc1cccc(NC(=O)C2CCCCN2C(=O)CCl)c1` (centres undefined), the growth was -4.16% [8.25 µM] (active) with T-47D breast; -55.9% [8.25 µM] (active) in the assay on BT-549 breast; -57.3% [8.25 µM] (active) with MDA-MB-435 melanoma; -59.9% [8.25 µM] (active) in the assay with SW-620 colon; -7.64% [8.25 µM] (active) in the assay on MCF7 breast; -18.7% [8.25 µM] (active) in the assay on HCC-2998 colon. Besides, the growth in the assay with KM12 colon was -34.2% [8.25 µM] (active).

On to `CC1=Nc2cnc(Nc3ccc(N4CCCCC4)cc3)nc2Nc2ccccc21`, for which the growth in the assay on T-47D breast is 46.9%; in the assay on BT-549 breast, 42.5%; in the assay with MDA-MB-435 melanoma, 89.7%; with SW-620 colon, 96%; in the assay with MCF7 breast it was 72.5%; in the assay on HCC-2998 colon it was 106%. In the assay on KM12 colon, the growth was 54.9%.

`c1ccc(Cn2cc3c(c2-c2ccccc2)CCc2cnoc2-3)cc1`: the growth in the assay with T-47D breast is 67%; in the assay on BT-549 breast, 64.1%; with MDA-MB-435 melanoma it was 13.5%; in the assay on SW-620 colon, 24.1%; with MCF7 breast, 51.3%; in the assay with HCC-2998 colon, 58.5%. Also, in the assay with KM12 colon, the growth was 27.7%.

`COc1ccc(/C=C(\C(=O)NCc2cccnc2)S(=O)(=O)c2ccccc2)cc1OC`: the growth in the assay on T-47D breast is 12.1%; with BT-549 breast, 35.5%; with MDA-MB-435 melanoma, -8.51% (active); in the assay on SW-620 colon it was 11.9%; with MCF7 breast, 12.9%; in the assay on HCC-2998 colon it was 96.6%. Further, in the assay with KM12 colon, the growth was 52.8%.

With `O=C(/C=C/C12c3ccccc3C(c3ccccc31)C1C(=O)NC(=O)C12)c1ccc(Cl)cc1Cl` (centres undefined), the growth is 9.41% (active) in the assay on T-47D breast; 14.6% in the assay with BT-549 breast; -0.0298% (active) in the assay on MDA-MB-435 melanoma; 5.09% (active) with SW-620 colon; 6.75% (active) in the assay with MCF7 breast; 68.2% in the assay with HCC-2998 colon. Further, the growth with KM12 colon was 17.4%.

`CCOC(=O)NCCCC(=O)NCCc1ccccc1`: the growth in the assay with T-47D breast was 100%; in the assay with BT-549 breast, 110%; in the assay on MDA-MB-435 melanoma, 109%; with SW-620 colon, 111%; with MCF7 breast it was 97.8%; in the assay with HCC-2998 colon, 99.1%. In the assay with KM12 colon, the growth was 96.6%.

`O=C(/C=C/c1ccccc1)N(C1CCCCC1)C1CCCCC1`: the growth is 69.2% with T-47D breast; 77.3% in the assay with BT-549 breast; 99% in the assay with MDA-MB-435 melanoma; 92.4% in the assay on SW-620 colon; 88.4% with MCF7 breast; 92.4% in the assay on HCC-2998 colon. Further, the growth in the assay on KM12 colon is 95.1%.

In the case of `CCOC(=O)C1=C(CC(O)c2ccc(OC)cc2OC)NC(=O)NC1c1ccccc1` (centres undefined), the growth with T-47D breast was 110%; in the assay on BT-549 breast, 102%; in the assay on MDA-MB-435 melanoma, 99.4%; in the assay on SW-620 colon, 115%; with MCF7 breast it was 120%; in the assay on HCT-116 colon, 89.2%. Besides, the figures for the growth in the assay with HCC-2998 colon and in the assay with KM12 colon were 90.6% and 115%, respectively.

For the origin of these results see PubChem BioAssay (NCI).
